Screening results as filed in PubChem.
PGE2 EP2 inh = blocks the human prostaglandin E2 receptor EP2. C6 glioma cells expressing human EP2, cAMP TR-FRET; cells stimulated with saturating PGE2. inhibition, % at 25 µM. hit rate 0.52% among 260,000;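 active = percent inhibition above 40 after rounding to a whole number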;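 note: rat C6 glioma host cells with rolipram phosphodiesterase inhibitor present; the protocol text gives 20 µM as final concentration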
Target sequence (P43116 whole entry, looked up): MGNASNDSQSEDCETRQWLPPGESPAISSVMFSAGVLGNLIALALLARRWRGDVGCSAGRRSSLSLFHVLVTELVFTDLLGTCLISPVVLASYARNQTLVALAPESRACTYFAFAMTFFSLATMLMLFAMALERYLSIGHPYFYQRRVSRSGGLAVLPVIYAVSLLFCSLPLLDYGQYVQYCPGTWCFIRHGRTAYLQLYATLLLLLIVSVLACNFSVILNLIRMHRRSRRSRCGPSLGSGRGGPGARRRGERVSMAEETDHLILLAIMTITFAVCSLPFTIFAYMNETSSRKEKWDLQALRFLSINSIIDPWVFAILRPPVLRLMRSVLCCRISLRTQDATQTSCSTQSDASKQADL
CHT PAM = allosterically activates the human high affinity choline transporter; Q9GZV3; CHT-expressing cells, membrane potential dye, choline EC20; hits give high values; LV-AA mutant CHT in HEK293 cells; B-score at 10 µM; hit rate 0.49% among 310,000;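 active = initial fluorescence not abnormally high and integrated response B-score, plate-corrected, over 3 SD above library mean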
EP2 mod = EP2 receptor (human) modulation. induction, % at 25 µM. hit rate 0.83% among 260,000. AID 940. EP2-expressing cells, cAMP HTRF FRET, PGE2 co-stimulation. P43116;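 active = compounds whose cAMP rise, as percent of the full-agonist control response, exceeds 60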;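 note: rat C6 glioma line stably carrying human EP2 under a CMV promoter; the protocol text gives 20 µM as final concentration; 100% = response of wells given 1 µM PGE2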
CHT block = inhibitors of human choline transporter CHT. hit rate 0.86% among 310,000. CHT-expressing cells, membrane potential dye, choline response; hits give low values. AID 488975. B-score at 10 µM;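 active = B-score over 3 SD under the library average, and starting fluorescence ratio not unusually high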;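 note: choline stimulus applied at its EC90 after an EC20 pre-addition; B-score computed on integrated fluorescence ratio after choline addition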
CHT activ conf = human CHT activation, confirmatory screen; activation, % at 10 µM; hit rate 91% among 2,500; CHT-expressing cells, membrane potential dye fluorescence (FDSS); % of choline EC20–EC90 response window; HEK293 expressing CHT LV-AA mutant; choline added at its EC20; shares compounds with CHT PAM; AID 504833;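 active = primary screen active, with duplicate mean activation above negative control mean plus 3 SD, cut at about 11% in these data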
HEK293 MP dye = counter-screen for CHT activators: effect in parental HEK293 cells. shares compounds with CHT PAM. membrane potential dye fluorescence (FDSS); measured after EC20 choline addition. ratio readout change at 10 µM, hits read low. hit rate 62% among 2,500. AID 623908;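 active = duplicate-averaged ratio beyond 3 SD from buffer wells, up or down, though filed actives are nearly all decreases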
* = called active by the depositor; i = inactive; x = not tested or not shown; ! = a repeat was not active. In the library only some 2% were active in any assay of this set; here they are far more common.

SMILES	PGE2 EP2 inh	CHT PAM	EP2 mod	CHT block	CHT activ conf	HEK293 MP dye
COc1ccccc1C1(NC(=O)c2cc(C(C)C)[nH]n2)CCCC1	x	x	-8	x	x	x
CCN1CCc2nc(NC(=O)C(c3ccccc3)c3ccccc3)sc2C1	-2	i	11	i	17*	i
CCC(c1nnnn1C1CCCC1)N(Cc1cccs1)Cc1cc2cc(OC)ccc2[nH]c1=O (stereo unspecified)	9	x	56	x	x	x
CN(C)c1nc2c([nH]1)c(=O)[nH]c(=O)n2C	7	x	-12	x	x	x
CCn1cc(C(=O)OC)c(=O)c2ccc(C)nc21	7	12*	-8	i	79*	-75*
COCc1cc(C)nc(SCC[N+](C)(C)CC(=O)Nc2ccccc2)c1C#N	4	i	0	i	37*	-28*
COc1cc(/C=C2\SC(=S)N(CCC(=O)Nc3ccc(C)c(C)c3)C2=O)cc(OC)c1OC	12	x	20	x	x	x
Cc1cccc(-n2c(-c3ccco3)nn(CC(=O)N3CCCC3)c2=O)n1	x	x	-1	x	x	x
Cc1cc(N2CCC(C)CC2)nc2cccc(O)c12	8	6.8*	19	i	18*	-54*
COc1ccc(-n2c(-c3ccc(Br)cc3)c[n+]3c2CCc2ccccc2-3)cc1	4	i	10	i	91*	-29*
CN1CCN(C(c2ccc3ncccc3c2)c2nnnn2C(C)(C)C)CC1 (stereo unspecified)	9	x	-2	x	x	x
CCC(C)(C)n1nnnc1C(c1cc(OC)ccc1OC)N1CCN(Cc2ccccc2)CC1 (stereo unspecified)	4	7.6*	32	i	35*	i
Cc1nc2c(C)[n+](CC(=O)c3ccccc3)ccc2n1C	5	i	21	i	44*	-38*
CCOc1ccc2nc(SCC(=O)N3CCCc4ccccc43)sc2c1	4	i	42	i	x	x
C=CCn1c(SCCN2CCCC2)nc2c([nH]c3ccccc32)c1=O	9	6.5*	-34	i	40*	-41*
CN(CC(=O)Nc1cccc(F)c1)C(=O)c1cc([N+](=O)[O-])ccc1N1CCCCC1	x	i	x	i	17*	i
OCc1ccccc1OCCCOc1cccc2cccnc12	x	i	x	i	x	x
CC(C)C(=O)N1CCC2(CC1)Oc1ccc(Cl)cc1C(=O)C21CC(c2ccccc2)=NO1 (stereo unspecified)	5	i	28	i	6	i
CNC(=O)c1ccc(Nc2nnc(C)c3ccccc23)cc1	17	i	-5	i	47*	-48*
C/C(=N\NC(=O)c1nn(C)cc1Br)c1ccncc1	14	7.3*	0	i	17*	-37*
Cc1ccc(NC(=O)CN2C(=O)c3cccc4cccc2c34)cc1C	5	x	-18	x	x	x
O=C1CC2(CCN(C(=O)c3cccc(Br)c3)CC2)Oc2ccccc21	x	8.9*	x	i	5	i
COc1ccccc1C(=O)Nc1nc2ccccc2[nH]1	x	i	x	i	x	x
Cc1ccc(-c2nnc(SCC(=O)Nc3nc(C)c(C)s3)n2C)cc1	14	x	-29	x	x	x
CC1(C(=O)N2CCC(CC3CC(c4cccc(Br)c4)=NO3)(C(=O)NCC3CCCCC3)CC2)CC1 (stereo unspecified)	x	i	x	i	x	x
SMILES	PGE2 EP2 inh	CHT PAM	EP2 mod	CHT block	CHT activ conf	HEK293 MP dye
Cc1ccc2oc(C(=O)N3CCC4(CC3)NC(=O)c3ccccc3N4)cc(=O)c2c1	4	x	-29	x	x	x
COc1ccc(Cn2c(-c3ccc(C)cc3)c[n+]3ccccc23)cc1	3	11*	1	i	62*	-51*
COc1ccc(CCNC(=O)c2ccc(-c3cccc([N+](=O)[O-])c3)o2)cc1OC	27	i	-46	i	x	x
CN(Cc1cccc(F)c1)C(=O)C(c1ccccc1)c1ccccc1	x	6.5*	x	i	6	i
CN1CCN(CC(=O)Nc2cc(N(C)C)nc3ccccc23)CC1	4	i	14	i	38*	-40*
COc1ccccc1-n1c(-c2ccccc2)c[n+]2c1CCc1ccccc1-2	11	11*!	-15	i	32*	i
CCOc1ccc(Cl)cc1S(=O)(=O)N1CCN(c2ccc(C)c(C)c2)CC1	2	i	-39	i	x	x
Cn1c(COc2ccccc2)nnc1SCC(=O)Nc1ccccc1Br	12	x	-7	x	x	x
Cc1sc2nc3ccc(N4CCCC4)nn3c(=O)c2c1C	4	i	-3	i	38*	-38*
Cc1ccc(C(C(=O)NC2CCCC2)N(Cc2ccco2)C(=O)CCC(=O)Nc2cc(C)on2)cc1 (stereo unspecified)	14	6.4*	13	i	-1	i
Cc1cccc2nc(CSC(=N)N)c(Br)n12	3	i	-40	i	28*	-38*
CC1CCCN(c2nc3c(c(=O)[nH]2)CCN(Cc2c(O)ccc4ccccc24)C3)C1 (stereo unspecified)	11	x	-23	x	x	x
Cc1ccc([N+](=O)[O-])c(C(=O)N/N=C/c2cccnc2)c1	14	i	-22	i	61*	-41*
O=C(COC(=O)c1cc[n+]([O-])cc1)Nc1ccc([N+](=O)[O-])cc1Cl	6	12*	8	i	62*	-79*
Cc1nn(C)c(C)c1NC(=O)Cn1c(=O)n(C(C)C)c2ncccc21	x	x	-37	x	x	x
CCC(C)(C)n1nnnc1C(c1ccc(F)cc1)N1CCc2ccccc2C1 (stereo unspecified)	8	x	23	x	x	x
Cc1ccc(S(=O)(=O)NCCC(c2ccc(F)cc2)c2ccco2)cc1 (stereo unspecified)	3	i	58	i	x	x
O=C(c1ccc(S(=O)(=O)c2cccc(Cl)c2)c([N+](=O)[O-])c1)N1CCN(c2ccccn2)CC1	4	8.5*	-65	i	9	i
COc1ccc(C2NC(=O)c3sc(=S)n(-c4ccccc4)c3N2)cc1 (stereo unspecified)	5	i	7	i	x	x
CC(c1ccccc1)C1C(C#N)=C(N)SC(N)=C1C#N (stereo unspecified)	20	i	-28	i	x	x
O=c1c(CN(CCCn2ccnc2)Cc2ccccc2Cl)coc2ccccc12	9	x	24	x	x	x
CCc1nn(CC(=O)NCCN(C(C)C)C(C)C)c(=O)c2cc3sccc3n12	x	x	-1	x	x	x
CC(O)CN1C(=O)C(=O)/C(=C(\O)c2ccc(Cl)cc2)C1c1cccnc1 (stereo unspecified)	13	x	14	x	x	x
N#Cc1cc([N+](=O)[O-])ccc1NCCCn1ccnc1	x	7.3*	x	i	62*	-59*
CC(=O)c1csc(NC(=O)c2cc3ncc(C(C)=O)c(C)n3n2)n1	11	x	-33	x	x	x
CCN(CC)CCCNc1ncnc2ccccc12	8	7.8*	7	i	61*	-66*
Cc1ccc2nc(SCC(=O)N3c4ccccc4CC3C)c(C)cc2c1 (stereo unspecified)	14	i	42	i	x	x
